Bioassay records from PubChem BioAssay.
Only some compounds are listed: those with a hit (about 3% of all), similar ones and a draw of the others.
TRAIL sens C8 – caspase-8 TRAIL sensitization | NB7+C8 cells + TRAIL, ATPlite viability luminescence | inhibition (viability loss, TRAIL sensitization), % at 10 µM | 360,000 compounds, 1% hits | AID 624354;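 active = compounds causing at least 50% loss of cell viability in the single-dose screen, relative to plate controls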
SENP6 block – blocks the human protease SENP6; Q9GZR1; Recombinant SENP6 catalytic domain, aminoluciferin luminescence; inhibition, % at 10 µM; 330,000 compounds, 1.8% hits;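 active = inhibition above about 50% at the single tested dose, limit read from the data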;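 also: plate controls were DMSO wells with enzyme for no effect and DMSO wells lacking enzyme for full effect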
SENP8 block-1 – SENP8 (human) protease inhibition; Q96LD8; AID 602440; recombinant SENP8, Nedd8 substrate fluorescence; inhibition, % at 20 µM; 360,000 compounds, 0.64% hits; in the data active = inhibition mostly above about 40%, no sharp cut-off; inactive = mostly below about 27%
Target sequence (Q96LD8 whole entry, looked up): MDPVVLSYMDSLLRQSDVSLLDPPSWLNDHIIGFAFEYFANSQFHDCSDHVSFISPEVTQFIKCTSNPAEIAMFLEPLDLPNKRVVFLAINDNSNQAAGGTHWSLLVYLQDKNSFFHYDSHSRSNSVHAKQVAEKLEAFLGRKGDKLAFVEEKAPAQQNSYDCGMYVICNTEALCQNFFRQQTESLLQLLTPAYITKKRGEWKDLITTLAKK
SENP8 block-2 – SENP8 protease inhibition; Q96LD8; purified SENP8, Z-RLRGG-aminoluciferin cleavage, luminescence; inhibition, % at 10 µM; 330,000 compounds, 1.2% hits; AID 2540; in the data active = inhibition above about 50%
SENP7 block – blocks the human protease SENP7; recombinant SENP7, Z-RLRGG-aminoluciferin luminescence, 40 min; Q9BQF6; 330,000 compounds, 1.5% hits; inhibition, % at 5 µM;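 active = inhibition above about 50% at the single test dose, limit read from the data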;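 also: plate controls were DMSO with enzyme for no effect and no enzyme buffer wells for full effect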
PPC-1+TRAIL kill – kills PPC-1 cancer cells in the presence of TRAIL | PPC-1 cells + TRAIL, ATPLite viability luminescence | cell killing (% activity), % at 4 µM or 5 µM | 220,000 compounds, 0.41% hits;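 active = cell killing above 50% in the first pass at 4 µM, then a duplicate retest at 5 µM averaging 50% or more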;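 also: plate controls were cells with TRAIL plus DMSO for no effect and medium-only wells lacking cells for full effect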
SENP8 conf – human SENP8 inhibition, confirmed | shares compounds with SENP7 block | Recombinant SENP8, Z-RLRGG-aminoluciferin luminescence, 60 min | inhibition, % at 12.5 µM | 6,200 compounds, 40% hits | AID 488912;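 active = mean inhibition across replicates above about 50%, limit read from the data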
SENP6 conf – human SENP6 inhibition, confirmed; recombinant SENP6, Z-RLRGG-aminoluciferin luminescence; 6,200 compounds, 58% hits; shares compounds with SENP7 block; AID 488915; inhibition, % at 12.5 µM
SENP7 conf – confirmation of human SENP7 protease inhibitors. shares compounds with SENP7 block. recombinant SENP7, Z-RLRGG-aminoluciferin luminescence, 40 min. inhibition, % at 12.5 µM. 6,200 compounds, 69% hits. AID 488917
Casp3 SENP sel – caspase-3 inhibition (SENP selectivity assay); shares compounds with SENP7 block; purified caspase-3, Z-DEVD-aminoluciferin luminescence, 60 min; inhibition, % at 12.5 µM; 6,200 compounds, 60% hits; AID 488918;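 active = mean inhibition above about 50%, limit read from the data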;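 also: plate controls were enzyme with DMSO for no effect and wells without caspase-3 for full effect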
Target sequence (P42574 28-227 limits assumed): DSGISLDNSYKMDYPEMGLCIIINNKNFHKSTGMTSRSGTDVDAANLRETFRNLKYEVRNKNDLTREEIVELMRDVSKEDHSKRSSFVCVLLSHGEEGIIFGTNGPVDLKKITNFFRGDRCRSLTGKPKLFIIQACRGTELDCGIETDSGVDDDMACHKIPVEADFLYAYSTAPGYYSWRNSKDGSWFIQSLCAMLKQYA
Luc interf – counter-screen for SENP inhibitors: luminescence interference; Pre-incubated SENP8/Z-RLRGG-aminoluciferin, luciferase luminescence interference; inhibition, % at 12.5 µM; 6,200 compounds, 39% hits; shares compounds with SENP7 block;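 active = mean inhibition above about 50% when retested at one dose, limit read from the data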;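 also: plate controls were DMSO wells with completed reaction for no effect and substrate without enzyme for full effect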
Active calls of the source: *; x = no result given.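 The calls were made as follows, unless noted: active = mean inhibition above about 50% in the one-dose retest (limit read from the data); inactive = the rest.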

SMILES	TRAIL sens C8	SENP6 block	SENP8 block-1	SENP8 block-2	SENP7 block	PPC-1+TRAIL kill	SENP8 conf	SENP6 conf	SENP7 conf	Casp3 SENP sel	Luc interf
Cc1ccc(C(C)C)c(OCC(=O)Nc2cccc(S(=O)(=O)NC3=NCCCCC3)c2)c1	27	-11	11	0	-10	x	x	x	x	x	x
O=C(Cn1cc(SCc2ccc(Cl)cc2)c2ccccc21)N1CCOCC1	-5	67*	19	44	49	-6	13	65*	82*	26	21
CC1(C(=O)NS(=O)(=O)c2ccc(Cl)cc2)CCN1C(=O)c1ccc(C2CCCCC2)cc1 (stereo not given)	-4	x	39	x	x	x	x	x	x	x	x
CNC(=S)N/N=C/c1ccc(-c2cccc(C(=O)O)c2)o1	-2	-22	-300	35	31	0	x	x	x	x	x
COc1ccc(-c2cc(-c3ccccc3O)[nH]n2)cc1OC	17	80*	10	78*	88*	-8	93*	92*	101*	69*	93*
Cc1onc(C(=O)NC2CCCCC2)c1[N+](=O)[O-]	5	8	18	-2	4	x	x	x	x	x	x
O=[N+]([O-])c1cccnc1Oc1ccccc1F	17	-3	5	2	2	28	x	x	x	x	x
CCOc1ccc(N2CC(C(=O)Nc3cc(S(=O)(=O)N4CCCCC4)ccc3C)CC2=O)cc1 (stereo not given)	-31	-8	0	-6	5	x	x	x	x	x	x
COc1ccc(-c2cc(-c3ccc(Cl)cc3)n[nH]2)c(O)c1	18	70*	19	64*	64*	x	25	48	87*	14	66*
CC(NC(=O)CN(C)CC(=O)Nc1cccc(F)c1)c1ccccc1 (stereo not given)	-5	1	21	-8	-9	x	x	x	x	x	x
CS(=O)(=O)N(CC(=O)Nc1ccccc1Cl)c1ccc(Cl)cc1	-3	7	-1	-1	2	3	x	x	x	x	x
COc1ccc(-c2ccn(-c3cccc(F)n3)n2)cc1	-5	2	-182	8	4	3	x	x	x	x	x
Cc1c(C(=O)O)cccc1-c1ccc(/C=C2/NC(=O)N(c3ccccc3)C2=O)o1	-8	64*	-409	60*	-1	-13	-10	79*	92*	16	12
Cc1ccc(/C=N\NC(=O)c2csnn2)cc1	12	55*	24	30	50*	19	41	39	77*	81*	28
O=C(Oc1ccc2c(c1)OCO2)c1ccc(F)cc1Cl	5	91*	8	75*	88*	14	73*	84*	97*	77*	75*
C/C(=N\NC(=O)c1cc2ccccc2cc1O)c1ccc(C)o1	34	84*	-229	68*	63*	x	80*	78*	95*	90*	47
COc1ccc(-c2cc3ncnc(Cl)c3s2)cc1	48	83*	-313	84*	46	x	-22	34	48	40	12
O=[N+]([O-])c1ccc(N=NNc2ccccc2)cc1	3	59*	-7	29	40	-18	48	49	75*	17	25
COC(=O)C(C(=O)OC)c1ccccc1NS(=O)(=O)c1ccc(C)cc1	2	x	8	x	x	x	x	x	x	x	x
COc1cccc(/C(C)=N/N=C(\C)c2cccc(OC)c2)c1	-21	81*	13	61*	66*	x	43	56*	85*	55*	41
N/C(=N\OC(=O)Nc1ccccc1)c1ncc(C(F)(F)F)cc1Cl	-2	50*	20	29	7	-4	52*	47	77*	69*	57*
COC(=O)c1ccc(C(=O)N=c2sccn2C)cc1	7	55*	-22	35	52*	x	46	44	76*	78*	7
Cc1ccccc1-c1nc(-c2ccc(Br)o2)no1	14	72*	14	58*	67*	x	22	64*	86*	45	38
O=c1[nH]c2ccccc2c2ccccc12	-3	-19	-29	-8	6	7	x	x	x	x	x
COc1ccc(C=C2C(=O)OC(C)(C)OC2=O)cc1OC	7	-11	5	-9	-5	9	x	x	x	x	x
SMILES	TRAIL sens C8	SENP6 block	SENP8 block-1	SENP8 block-2	SENP7 block	PPC-1+TRAIL kill	SENP8 conf	SENP6 conf	SENP7 conf	Casp3 SENP sel	Luc interf
O=C(CSc1nnc(-c2cccnc2)n1CCN1CCCCC1)Nc1cccc(Cl)c1	3	-4	0	6	-1	7	x	x	x	x	x
Cn1cc(Br)c(C(=O)N/N=C/c2cc3ccccc3nc2Cl)n1	-16	-10	9	-19	-12	x	x	x	x	x	x
CC(C)(O)c1cc2ccc(C#CCCN3C(=O)c4ccccc4C3=O)cc2c(=O)o1	3	-7	-38	-12	-5	x	x	x	x	x	x
CCCC12CN3CC(CCC)(CN(C1)C3c1ccco1)C2=O (stereo not given)	-11	21	34	-3	5	4	x	x	x	x	x
Nc1nc(-c2ccccc2)nc2sc3c(c12)CCCC3	76*	84*	-401	58*	75*	55*	3	70*	90*	46	12
Cc1ccc(C(=O)Nc2cccc(-c3ccc(N4CCOCC4)nn3)c2)cc1[N+](=O)[O-]	48	67*	-6	50*	63*	x	-6	-4	-4	7	6
O=C(COc1cc2oc(=O)c3c(c2cc1Cl)CCC3)Nc1ccc(CN2CCOCC2)cc1	-5	-7	-22	-1	-5	x	x	x	x	x	x
O=C(Nc1cccc(O)c1)c1cc(-c2ccccc2Cl)on1	70*	97*	3	93*	95*	x	11	94*	101*	87*	94*
CCC(=O)Nc1ccc(NC(=S)NC(=O)c2cc3ccccc3o2)cc1	20	-6	14	4	3	20	x	x	x	x	x
COc1ccc(S(=O)(=O)N2CCC(C(=O)NCCC(=O)NCc3ccccn3)CC2)cc1	-5	x	11	x	x	x	x	x	x	x	x
